Bioassay records (PubChem)
Sfp PPTase inh – qHTS Assay for Inhibitors of Bacillus subtilis Sfp phosphopantetheinyl transferase (PPTase); AID 1490, 2009; 4'-phosphopantetheinyl transferase ffp (Bacillus subtilis), Q9F4F7; Potency, µM, for the others: largest response in the series, negative = inhibition, hits mostly inhibitors; Biochemical Sfp PPTase activity, qHTS; actives 3.5% (n = 310,000);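 note: the enzyme is Sfp with the accession as filed and its product quenches rhodamine fluorescence; 0% = enzyme reaction without inhibitor and -100% = no enzyme wells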
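Reaction rates are the 30-min fluorescence difference (ex 525, em 598 nm) in wells containing 15 nM Sfp, 5 uM rhodamine-CoA and 12.5 uM BHQ-2-YbbR at pH 7.6 with 10 mM MgCl2.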
G9a block – qHTS Assay for Inhibitors of Histone Lysine Methyltransferase G9a; Histone-lysine N-methyltransferase EHMT2 (Homo sapiens), Q96KQ7; G9a H3K9 monomethylation, AlphaScreen, 2 h; Potency, µM (series often up to 102 µM), for the others: at the top dose activity, negative = inhibition, actives largely listed as inhibitors; actives 8.8% (n = 350,000); note: % is set by controls: 0 for no effect and ±100 for the full control effect; nearly all actives have a fitted effect of over 75% in size
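AlphaScreen detection with an anti-monomethyl H3K9 antibody quantified product after a 2 h room-temperature reaction containing 500 nM biotinylated H3K9 peptide, 20 µM SAM and 20 nM enzyme, which had been preincubated 15 min with compound.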
L3MBTL1 block – qHTS Assay for the Inhibitors of L3MBTL1. Potency, µM (titrated, usually from 57.1 µM), inactives show at the highest dose activity, negative = inhibition, hits mostly inhibitors. AID 485360, 2010. AlphaScreen L3MBTL1–H3K9me1 peptide binding. actives 0.66% (n = 230,000); note: % is set by controls: 0 for no effect and ±100 for the full control effect; nearly all actives have a fitted effect of over 60% in size
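Displacement of a biotinylated histone H3(1-15) peptide monomethylated at Lys9 (75 nM) from L3MBTL1 (50 nM) was measured by AlphaScreen after a 30 min room-temperature compound incubation; cefsulodin titration served as intraplate control.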
JMJD2A Tudor – qHTS Assay for Inhibitors of JMJD2A-Tudor Domain; Lysine-specific demethylase 4A (Homo sapiens), O75164; AlphaScreen JMJD2A-Tudor / H3K4me3 peptide binding; Potency, µM (highest dose often 114 µM), for inactives: at the highest dose activity change, negative = inhibition, actives largely listed as inhibitors; actives 4.4% (n = 390,000); AID 504339, 2011; note: % is set by controls: 0 for no effect and ±100 for the full control effect; nearly all actives have a fitted effect of over 50% in size
Target sequence (O75164 whole entry, looked up, the tested form may be a part): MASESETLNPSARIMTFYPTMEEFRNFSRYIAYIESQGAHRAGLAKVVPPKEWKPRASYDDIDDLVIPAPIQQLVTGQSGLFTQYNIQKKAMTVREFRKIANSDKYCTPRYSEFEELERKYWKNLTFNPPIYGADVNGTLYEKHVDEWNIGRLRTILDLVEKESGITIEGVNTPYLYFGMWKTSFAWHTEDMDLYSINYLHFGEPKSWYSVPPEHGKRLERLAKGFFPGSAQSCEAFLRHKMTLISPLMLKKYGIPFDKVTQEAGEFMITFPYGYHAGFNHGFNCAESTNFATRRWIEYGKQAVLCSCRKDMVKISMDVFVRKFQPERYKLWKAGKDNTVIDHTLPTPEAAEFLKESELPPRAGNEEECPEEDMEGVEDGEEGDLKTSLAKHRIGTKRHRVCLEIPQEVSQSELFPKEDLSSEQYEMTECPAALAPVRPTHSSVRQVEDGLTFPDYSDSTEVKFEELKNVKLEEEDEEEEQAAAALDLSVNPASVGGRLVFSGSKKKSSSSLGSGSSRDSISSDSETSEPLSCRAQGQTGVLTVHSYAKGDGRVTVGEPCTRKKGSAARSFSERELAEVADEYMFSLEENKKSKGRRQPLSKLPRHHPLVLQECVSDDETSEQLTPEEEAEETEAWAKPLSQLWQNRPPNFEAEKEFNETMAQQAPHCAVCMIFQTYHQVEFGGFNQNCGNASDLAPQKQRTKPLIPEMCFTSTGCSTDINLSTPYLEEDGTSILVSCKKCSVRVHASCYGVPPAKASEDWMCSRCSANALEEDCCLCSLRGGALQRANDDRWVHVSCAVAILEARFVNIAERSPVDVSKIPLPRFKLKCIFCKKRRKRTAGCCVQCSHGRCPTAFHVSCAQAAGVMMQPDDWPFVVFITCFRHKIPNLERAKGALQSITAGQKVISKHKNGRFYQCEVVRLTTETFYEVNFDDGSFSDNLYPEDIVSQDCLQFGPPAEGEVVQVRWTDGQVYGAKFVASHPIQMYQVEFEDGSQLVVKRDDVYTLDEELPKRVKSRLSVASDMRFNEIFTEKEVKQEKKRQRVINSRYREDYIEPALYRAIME
HP1b binding inh – HTS for Inhibitors of HP1-beta Chromodomain Interactions with Methylated Histone Tails | Potency, µM (top dose mostly 114 µM), inactives show top-dose activity change, negative = inhibition, hits mostly inhibitors | actives 0.56% (n = 390,000) | AlphaScreen HP1-beta / biotin-H3K9me3 peptide binding; note: nearly all actives have a fitted effect of over 70% in size
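AlphaScreen: HP1-beta (50 nM) preformed 30 min with biotin-H3(1-18)K9me3 peptide (50 nM) in PBS pH 7.4, 0.01% Tween-20. Compound added for 30 min at RT, then streptavidin donor/nickel chelate acceptor beads (10 ug/mL) for 30 min.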
BAZ2B inh – qHTS Assay for Inhibitors of BAZ2B; AlphaScreen BAZ2B-H3K14Ac peptide displacement; Potency, µM (titrated, usually from 114 µM), inactives show at the top dose activity change, negative = inhibition, most hits filed as inhibitors; actives 4.4% (n = 360,000); note: % is set by controls: 0 for no effect and ±100 for the full control effect; nearly all actives have a fitted effect of over 60% in size
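Inhibition is scored as reduced AlphaScreen emission. The BAZ2B/b-H3(5-23)K14Ac complex (50 nM each) in PBS pH 7.4, 0.01% Tween-20 meets compound (up to 110 uM) for 30 min at RT before bead addition.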
Numbers without * were called inactive; ? = inconclusive; . = no result shown; ! = not confirmed by another sample; [ ] = remark or other dose. Hits are enriched below; roughly 12% of the tested compounds scored in any of these assays. Calls come from the whole dose curve; as a rule, active = well fitted curve in the direction sought with a large enough effect; inconclusive = small, poorly fitted or top-dose-only effect, or another doubt; inactive = no such curve, though single readings can be large; an effect the other way counts as inactive or inconclusive. Potency is the fitted concentration of half-maximal effect.

SMILES	Sfp PPTase inh	G9a block	L3MBTL1 block	JMJD2A Tudor	HP1b binding inh	BAZ2B inh
CN1C(=O)C(C2CCCCC2)C(=O)N(C)C1=O	.	.	.	-5%	31%	.
CCN(CC)P(=O)(Nc1ccc(Br)cc1)c1c(C)nn(CCC#N)c1NC(=O)c1ccc(Cl)cc1 (stereo not drawn)	18%	-1%[12.7 µM]	.	-8%	15%	20%
CNC(=S)N(C)CCc1cc2c(c(OC)c1C=C1C(=O)NC(=O)NC1=O)OCO2	?	79µM*	-6%	0%	41%	?
CC(C)CC(=O)Nc1ccc(C(=O)Cn2c(=O)oc3ccccc32)cc1	6%	-4%	?	-30%	8%	?
CCOC(=O)C(NC(C)=O)C(OC(C)=O)c1cccc(N(CCCl)CCCl)c1 (stereo not drawn)	2%	14µM*	1%[11.4 µM]	-15%	18%	-18%
COc1ccc(N2C(=O)/C(=C/c3ccc(C)o3)C(=O)NC2=S)c(OC)c1	40µM*	12%[0.501 µM]	-7%[2.29 µM]	50µM*	-23%	50µM*
O=C(Nc1nnc(-c2ccco2)o1)c1cccc2ccccc12	22%	9%	18%	?	32%	?
O=C1NC(=O)N(CCC2=CCCCC2)C(=O)/C1=C/c1ccc(O)cc1	45µM*	?	-14%	-8%	35%	3%
CC1(C)c2[nH]c3ccccc3c2C[C@H]2C(=O)N(Cc3ccccc3F)C(=O)N21	.	.	.	?	-14%	.
COc1ccc(S(=O)(=O)N2CCOCC2)cc1NC(=O)COC(=O)Cc1ccccc1	.	.	2%	-5%	14%	.
COc1cc(C2c3cc4c(cc3CC3COC(=O)C32)OCO4)cc(OC)c1O (stereo not drawn)	.	.	.	89µM*	11%	.
C=CCn1c(O)c(C(C)=Nc2cccc(C(=O)O)c2)c(=O)[nH]c1=O	-2%	50µM*	5%	1%	17%	-37%
CC(n1cc(C[C@H](N)C(=O)O)c2ccccc21)n1cc(C[C@H](N)C(=O)O)c2ccccc21	28µM*	5%[59 µM]	.	.	.	.
Cc1cccc(N2C(=O)NC(=O)C3(Cc4cc(C)ccc4N(C)C3)C2=O)c1 (stereo not drawn)	-7%	10µM*	2%	-4%[11.4 µM]	63%	-21%
CCOc1ccc2cc(C#N)c(=O)oc2c1	8%	.	.	.	.	.
C=CCn1c(O)c(C(CC)=Nc2ccc3c(c2)CCC3)c(=O)[nH]c1=O	10%	2%	-3%	-23%	-1%	-21%
CN1C(=O)/C(=C/c2ccc(Cl)s2)C(=O)NC1=S	13µM*	.	4%	25µM*	7%	-38%
C[N+]1(C)CCN(c2ccccc2)CC1	19%	8.4µM*!	1%	45µM*	0%	-32%
COc1cc(OC)c(/C=C2\C(=O)Nc3ccccc32)c(OC)c1	.	?	?	56µM*	?	45µM*
CCNC(=O)[C@H]1O[C@@H](n2cnc3c(N)ncnc32)[C@H](O)[C@@H]1O	16%	7%[59 µM]	.	-1%	37%	-7%
O=C(COc1ccc(S(=O)(=O)N2CCCCC2)cc1)N1CCN(Cc2ccccc2)CC1	0%	45µM*	-1%	-12%	25%	-2%
C[C@@H](COc1ccccc1)N(CCCl)Cc1ccccc1	14%	2%[21.5 µM]	.	.	.	.
O=C1C=CC(=O)C(Cl)=C1	4µM*	0.71µM*	.	.	.	.
O=C1NC(=O)N(c2ccc3c(c2)OCO3)C(=O)/C1=C/c1ccc(N2CCCC2)o1	-9%	?	-6%	-2%	24%	-35%
O=C1NC(=O)N(Cc2cccs2)C(=O)/C1=C/c1ccc(N2CCOCC2)cc1	50µM*	?	.	-34%	24%	?
SMILES	Sfp PPTase inh	G9a block	L3MBTL1 block	JMJD2A Tudor	HP1b binding inh	BAZ2B inh
Cc1ccc(-n2c(O)c(C=NCc3ccco3)c(=O)[nH]c2=S)cc1C	20µM*	?	32µM*	-25%	21%	?
CCCCC/C=C\C/C=C\C/C=C\C/C=C\CCCC(=O)Nc1ccc(O)cc1C	-1%	4%[59 µM]	.	.	.	.
CCCCCC[C@H]1C(=O)O[C@H](C)[C@H](NC(=O)c2cccc(NC=O)c2O)C(=O)O[C@@H](C)[C@H]1OC(=O)CC(C)C	12%	1%[21.5 µM]	.	.	.	.
CCOc1ccc(C=C2C(=O)NC(=S)NC2=O)cc1OCC	.	.	.	?	-3%	.
Cn1cccc1CN1CCN(C(=O)COc2ccccc2)CC1	-15%	?	-3%	7.1µM*	?	45µM*
O=C(Oc1ccccc1)N1CCC[C@@]2(CCN(C(c3ccccc3)c3ccccc3)C2)C1	1%	8%[12.7 µM]	.	.	.	.
O=C(Nc1cccnc1)C1CCN(S(=O)(=O)c2cccs2)CC1	5%	16%	9%	-17%	18%	1%
CCOC(=O)C1(CCOc2ccccc2)CCN(Cc2cccc(O)c2)CC1	31%	18%	-3%	-36%	19%	-5%
O=C1OC(=O)C2C3CCC(O3)C12 (stereo not drawn)	-23%	-2%[59 µM]	3%	.	.	-5%
CN1CCCC2(CCN(C(=O)c3ccco3)CC2)C1	11%	-3%[12.7 µM]	.	.	.	.
CC1CN=C(Nc2ccc(N(C)C)cc2)S1 (stereo not drawn)	9%	35µM*	-9%	40µM*	-34%	?
O=c1[nH]c(=S)[nH]c(O)c1N=Nc1cccc(S(=O)(=O)N2CCOCC2)c1	-9%	50µM*	3%	-13%	21%	-22%
CCN1CCN(c2ccc([N+](=O)[O-])cc2C=C2C(=O)NC(=O)NC2=O)CC1	45µM*	?	3%	-11%	?	1%
O=C1NC(=O)C(=CCc2ccccc2)C(=O)N1	.	.	.	-8%	62%	.
CC(C)C[C@H](NC(=O)[C@H](Cc1ccccc1)NC(=O)CNC(=O)[C@H](CS)N(C(=O)[C@@H](N)Cc1ccc(O)cc1)C(C)(C)C)C(=O)N([C@H](C(=O)O)[C@H](C)O)C(C)(C)C	19%	8%[59 µM]	.	.	.	.
NCC[C@H](O)C(=O)N[C@H]1C[C@@H](N)[C@@H](O[C@H]2O[C@@H](CN)[C@@H](O)[C@@H](O)[C@@H]2N)[C@@H](O[C@H]2O[C@@H](CO)[C@@H](O)[C@@H]2O)[C@@H]1O	8%	3%[5.15 µM]	.	.	.	.
OCCN1CCN(CCCN2c3ccccc3Sc3ccc(C(F)(F)F)cc32)CC1	-6%	11µM*!	-6%	79µM*	10%	?
C=CCN1CC[C@]23c4c5ccc(O)c4O[C@@H]2C(=O)CC[C@]3(O)[C@H]1C5	-18%	0%[21.5 µM]	.	.	.	.
